Bioassay records: PubChem BioAssay, Johns Hopkins Ion Channel Center
This is a sample that favours compounds with a hit; in the whole collection about 1.6% have one here.
KCNQ2 block: rat KCNQ2 potassium channel inhibitors, primary screen, cell-based, CHO-K1, FluxOR thallium flux, B-score; 20 min; stronger effect = lower value; B-score at 10 µM; 310,000 compounds, 1.1% hits; AID 2156, 2009;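 active = fluorescence ratio B-score at most minus 3 library SDs, with starting brightness B-score within 2 library SDs, cut at about -5.5 in these data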
KCNQ2 pot: potentiators of rat KCNQ2 potassium channel; B-score at 10 µM; 310,000 compounds, 0.54% hits; CHO-K1 KCNQ2, FluxOR thallium flux fluorescence; stronger effect = higher value;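 active = fluorescence ratio B-score at least 3 SD of library B-scores, with initial fluorescence B-score within 3 of them, cut at about 5.3 in these data; same plate scores as AID 2156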;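 also: B-score of peak minus minimum over baseline fluorescence ratio after K+ and Tl+ stimulus; positive B-score means potentiation of KCNQ2 with more thallium influx and brighter signal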
KCNQ2 inh conf: rat KCNQ2 potassium channel inhibitors, confirmation, cell-based, thallium flux | KCNQ2-expressing cells, inhibition; stronger effect = lower value | shares compounds with KCNQ2 block | 1,000 compounds, 57% hits | activity change, negative = inhibition, % at 10 µM;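 also: 0% = vehicle wells and values are ratio percent relative to vehicle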
KCNQ1 spec: human KCNQ1 channel inhibition, counter-screen for KCNQ2 inhibitor project, cell-based, FluxOR thallium flux | shares compounds with KCNQ2 block | KCNQ1-expressing cells, FluxOR thallium flux fluorescence; stronger effect = lower value | activity change, negative = inhibition, % at 10 µM | 1,000 compounds, 15% hits | AID 493026, 2011;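 active = activity change at least 3 SD of negative controls below their mean in both duplicate wells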;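 also: CHO cells stably transfected with KCNQ1 and depolarized by potassium stimulus; peak minus minimum fluorescence over baseline after thallium addition; 0% = vehicle negative control and -100% = blank without thallium stimulus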
Target sequence (P51787 whole entry, looked up): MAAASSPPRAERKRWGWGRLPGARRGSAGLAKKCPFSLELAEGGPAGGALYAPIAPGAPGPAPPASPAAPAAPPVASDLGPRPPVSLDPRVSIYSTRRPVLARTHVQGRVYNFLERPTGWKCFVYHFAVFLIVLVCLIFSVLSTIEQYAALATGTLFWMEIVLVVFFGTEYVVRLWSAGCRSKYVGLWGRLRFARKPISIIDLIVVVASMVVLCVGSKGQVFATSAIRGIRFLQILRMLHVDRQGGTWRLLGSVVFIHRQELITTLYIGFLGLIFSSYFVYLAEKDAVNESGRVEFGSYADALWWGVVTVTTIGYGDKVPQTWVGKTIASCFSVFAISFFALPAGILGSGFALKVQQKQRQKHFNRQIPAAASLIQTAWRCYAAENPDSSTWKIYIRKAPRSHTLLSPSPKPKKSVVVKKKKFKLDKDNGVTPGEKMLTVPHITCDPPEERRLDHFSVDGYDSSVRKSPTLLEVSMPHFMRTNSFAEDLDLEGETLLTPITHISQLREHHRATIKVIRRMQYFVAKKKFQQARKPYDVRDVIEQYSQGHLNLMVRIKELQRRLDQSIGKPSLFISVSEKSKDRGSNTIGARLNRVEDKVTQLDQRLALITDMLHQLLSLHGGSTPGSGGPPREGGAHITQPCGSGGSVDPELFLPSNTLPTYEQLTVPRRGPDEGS
CHO Tl ctr: thallium flux change in parental CHO cells, counter-screen for KCNQ2 inhibitor project; AID 493029, 2011; shares compounds with KCNQ2 block; stronger effect = lower value; 1,000 compounds, 14% hits; activity change, % at 10 µM;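 also: 0% = vehicle negative controls with stimulus buffer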
KCNQ2 inh confirm: rat KCNQ2 channel inhibitors, confirmation, cell-based, automated patch clamp, single concentration. shares compounds with KCNQ2 block. KCNQ2-expressing cells, automated patch clamp current. calls only at 10 µM. 550 compounds, 49% hits
Kir21 conf inh: mouse Kir2.1 channel blockers, retest, confirmation, cell-based, FluxOR thallium flux, duplicate; shares compounds with KCNQ2 pot; Tl flux remaining, % of negative control (stronger effect = lower value), % at 10 µM; Kir2.1-expressing cells, FluxOR thallium flux fluorescence; stronger effect = lower value; 2,300 compounds, 41% hits; AID 2032, 2009;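 active = Primary-screen hit whose thallium flux fell at least 3 control SD below untreated wells in both duplicates, with normal baseline fluorescence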;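 also: 0% = blank wells without stimulus and 100% = stimulated no-compound controls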
HEK293 ctr: parental HEK293 activity in Kir2.1 inhibitor counter-screen; FluxOR signal as % of negative control (100 = no effect), % at 10 µM; AID 2105; 2,300 compounds, 19% hits; parental HEK293 cells, FluxOR thallium flux fluorescence; 0% = unstimulated blank wells; shares compounds with KCNQ2 pot;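 active = dye signal at least 3 control SD above or below untreated wells in both duplicates, raw fluorescence within 3, either direction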;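 also: percent is based on the flux ratio of peak minus minimum fluorescence over baseline F0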
* hit, by the source's call; ! = not active in a repeat. Unless noted, no rule for the calls is given here.

How did O=C1C(Cl)=C(N2CCCCC2)C(=O)C(Cl)=C1c1cnc(N2CCCCC2)s1 do in these assays?
KCNQ2 block: inactive

What do the screens show for `OC(CNCCc1ccccc1)c1ccccc1` (stereo not given)?
KCNQ2 block: inactive; KCNQ2 pot: 0.18; Kir21 conf inh: 44%*; HEK293 ctr: inactive

What do the screens show for `CC1Oc2cc3oc4c(O)c5c(cc4c(=O)c3c(O)c2C1(C)C)C=CC(C)(C)O5` (stereo not given)?
KCNQ2 block: inactive

What do the screens show for `CCCC(=O)Nc1ccc(C#Cc2ccccc2)cc1`?
KCNQ2 block: inactive

How did Cc1ccc(C)c(S(=O)(=O)N2CCN(C(=O)c3ccccc3Cc3ccccc3)CC2)c1 do in these assays?
KCNQ2 block: inactive

What do the screens show for `COc1ccc(OCC(=O)N2CCN(c3nnc(-c4ccc(C)cc4)c4ccccc34)CC2)cc1`?
KCNQ2 block: inactive

How did Cc1ccccc1-n1nc2c(c1NC(=O)c1ccco1)CS(=O)(=O)C2 do in these assays?
KCNQ2 block: inactive; KCNQ2 pot: 0.64

How did CC(C)c1ccc(N2C(=O)CC(NNC(=O)c3ccccc3Cl)C2=O)cc1 (stereo not given) do in these assays?
KCNQ2 block: inactive

Results for CSc1ccc(CNCC(O)c2ccccc2)cc1 (stereo not given) ?
KCNQ2 block: inactive; Kir21 conf inh: 59%*; HEK293 ctr: inactive

Results for NCCc1c(-c2ccccc2)n(-c2ccccc2)c2ccccc12 ?
KCNQ2 block: -7*; KCNQ2 pot: -7; KCNQ2 inh conf: inactive; KCNQ1 spec: inactive; CHO Tl ctr: inactive; Kir21 conf inh: 15%*; HEK293 ctr: inactive

What do the screens show for `CCN(CC)S(=O)(=O)c1ccc(/C=C/C(=O)NC2CCCCC2)cc1`?
KCNQ2 block: inactive

What do the screens show for `CCC(C)(C)c1ccc(OCCCC[n+]2cccc(C)c2)c(C(C)(C)CC)c1`?
KCNQ2 block: -8.4*; KCNQ2 pot: -8.4; KCNQ2 inh conf: inactive; KCNQ1 spec: inactive; CHO Tl ctr: inactive; Kir21 conf inh: 33%*; HEK293 ctr: inactive

Results for CCOC(=O)/C=C/C(=O)Nc1ccc(S(=O)(=O)Nc2nccs2)cc1 ?
KCNQ2 block: inactive

How did COc1ccc(S(=O)(=O)N2CCCCCC2)cc1C(=O)N(C)Cc1ccc(C)cc1 do in these assays?
KCNQ2 block: inactive

What do the screens show for `O=C1OCCC1Sc1nc2ccccc2c(=O)n1-c1ccc(F)cc1` (stereo not given)?
KCNQ2 block: inactive

How did Cc1nc2ccccc2c(=O)n1-c1cccc(NC(=O)c2cccs2)c1 do in these assays?
KCNQ2 block: inactive; KCNQ2 pot: 0.47

How did COc1cccc(CN(CC(=O)NC2CCCCC2)C(=O)c2csnn2)c1 do in these assays?
KCNQ2 block: inactive

How did Cc1cccc2cc(C(c3nnnn3C3CCCC3)N3CCOCC3)c(=O)[nH]c12 (stereo not given) do in these assays?
KCNQ2 block: -7.8*; KCNQ2 pot: -7.8; KCNQ2 inh conf: -24%*; KCNQ1 spec: inactive; CHO Tl ctr: inactive; KCNQ2 inh confirm: active

Results for CS(=O)(=O)c1nc(-c2cccs2)cc(C(F)(F)F)n1 ?
KCNQ2 block: -5.9*; KCNQ2 pot: -5.9; Kir21 conf inh: 70%*; HEK293 ctr: 70%*

What do the screens show for `Cc1cc(C)n(-c2nc(SCCN(C)C)c3c4c(sc3n2)CCCC4)n1`?
KCNQ2 block: -8.9*; KCNQ2 pot: -8.9; KCNQ2 inh conf: -30%*; KCNQ1 spec: -31%*; CHO Tl ctr: inactive; KCNQ2 inh confirm: inactive; Kir21 conf inh: inactive; HEK293 ctr: inactive

Results for Cc1cc(Oc2cnn(C(C)(C)C)c(=O)c2Cl)cc(C(C)C)c1 ?
KCNQ2 block: -11*; KCNQ2 pot: -11; KCNQ2 inh conf: -34%*; KCNQ1 spec: -30%*; CHO Tl ctr: -32%*; KCNQ2 inh confirm: inactive

What do the screens show for `CC(c1ccccc1)n1c(-c2cccs2)nc2c(c(=O)c3ccccc3n2C)c1=O` (stereo not given)?
KCNQ2 block: inactive

Results for Cn1c(-[n+]2c(-c3ccccc3)cc(-c3ccccc3)cc2-c2ccccc2)nc2c([N+](=O)[O-])cccc21 ?
KCNQ2 block: inactive

Results for CC1CCN(C(C(=O)Nc2ccc3c(c2)OCO3)c2ccccc2)CC1 (stereo not given) ?
KCNQ2 block: -7*; KCNQ2 pot: -7; KCNQ2 inh conf: inactive; KCNQ1 spec: inactive; CHO Tl ctr: inactive

How did CSc1ccc(S(=O)(=O)NCc2ccccc2)cc1 do in these assays?
KCNQ2 block: inactive

What do the screens show for `O=C(COC(=O)CCC(=O)c1cccs1)NCc1ccc(Cl)cc1`?
KCNQ2 block: inactive; KCNQ2 pot: 0.13

Results for Cc1ccc2cc(C(c3nnnn3C3CCCC3)N(Cc3ccccc3)Cc3ccco3)c(=O)[nH]c2c1 (stereo not given) ?
KCNQ2 block: inactive

How did CC(=O)Nc1ccc(NC(=O)C2CC(=O)N(c3ccc(Cl)cc3)C2)cc1 (stereo not given) do in these assays?
KCNQ2 block: inactive

Results for CCc1ccc(NC(=O)c2ccc(F)c(S(=O)(=O)N(CC)c3ccccc3)c2)cc1 ?
KCNQ2 block: inactive

Results for Oc1ccc2ccccc2c1C=Nc1ccccc1Br ?
KCNQ2 block: inactive

How did COc1ccccc1C(=O)N/C(=C\c1cn(C)c2ccccc12)C(=O)N1CCOCC1 do in these assays?
KCNQ2 block: inactive

How did CCOc1cc(CNc2cccc3ccccc23)cc(Br)c1OCC(=O)NC(C)(C)C do in these assays?
KCNQ2 block: -6.8*; KCNQ2 pot: -6.8; KCNQ2 inh conf: inactive; KCNQ1 spec: inactive; CHO Tl ctr: inactive

What do the screens show for `CCCCn1c(CCCNC(=O)c2ccco2)nc2ccccc21`?
KCNQ2 block: inactive
